PNC inhibitor = inhibitors of perinucleolar compartment assembly; PC3M PTB-GFP, PNC prevalence imaging, 16 h; stronger effect = lower value; activity change (PNC), negative = inhibition, % at 10 µM; 140,000 compounds, 3.1% hits; AID 2417;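 active = readout at or below -70, meaning at least 70% loss of cells showing the perinucleolar compartment, a nuclear body marking cancer cells; inconclusive = readout between -30 and a set limit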
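PC3M cells stably expressing PTB-GFP, 750–1000 cells/well, treated 16 h at 37 °C with compound (23 nl of library stock), in duplicate. After paraformaldehyde fixation and Hoechst stain, imaged at 20x; PNC prevalence scored by image analysis.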
IMPase cell inh = IMPase inhibition in cells | P97697 | CHO-M1 cells, IP1 accumulation, HTRF TR-FRET ratio | inhibition (IP1 accumulation), % at 46.1 µM | 120,000 tested, under 10 active; active = well fitted curve in the direction sought with a large enough effect in the signal ratio, not every such curve was filed as active; inconclusive = small, poorly fitted or top-dose-only effect, or a change in a side signal; inactive = no such curve, though single readings can be large or run the other way; the % refers to the signal ratio;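 note: cells stimulated with carbachol in lithium chloride buffer; higher means more IMPase inhibition seen as more IP1 and lower FRET ratio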
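CHO-M1 cells (CHO stably expressing M1 receptor), compound up to 46 uM final, stimulated with carbachol (50 uM as added) in buffer with 50mM LiCl, pH 7.4, 30 min at 37C. Cytosolic IP1 read by TR-FRET; AC50 from Hill fits.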
15-hLO-2 inh = 15-hLO-2 (ALOX15B) enzyme inhibition; 110,000 compounds, 0.56% hits; Potency, µM (doses to about 57.1 µM), hits mostly inhibitors; O15296; purified 15hLO-2, xylenol orange hydroperoxide absorbance; note: nearly all actives have a fitted effect of over 60% in size
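Purified human 15hLO-2 (50 nM final) preincubated with compounds 15 min at room temperature in 25 mM Hepes pH 7.5, 0.01% Triton X-100, then 45 uM arachidonic acid added for 90 min; hydroperoxide detected via ferrous/xylenol orange, 573/405 nm absorbance ratio.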
IMPase Li cell = IMPase inhibition in cells with lithium potentiation. 210,000 compounds, 0.35% hits. CHO-M1 cells, IP1 TR-FRET (IP-One), carbachol + lithium. Potency, µM (highest dose often 59.4 µM), hits mostly inhibitors;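 note: IP1 builds up when IMPase is blocked and the TR-FRET signal falls; nearly all actives have a fitted effect of over 50% in size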
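IP1 accumulation measured by competitive TR-FRET in lysed CHO-M1 cells after 30 min compound exposure at 37C, with a small lithium addition to potentiate weak responses. Hill-equation AC50 from ratio and donor-channel data.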
HPGD block = HPGD (human) dehydrogenase inhibition; P15428; purified HPGD, NADH fluorescence kinetic, PGE2 substrate; Potency, µM, most hits filed as inhibitors; 150,000 compounds, 4.3% hits; AID 894; active = well fitted inhibition curve with a large enough effect, not every such curve was filed as active; inconclusive = small, poorly fitted or top-dose-only effect, or another doubt; inactive = no such curve, though single readings can be large or run the other way
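20 nM HPGD preincubated 15 min at room temperature with compound in 50 mM Tris-HCl pH 8, 0.01% Tween 20. Started with 1 mM NAD+ and 30 uM prostaglandin E2; NADH fluorescence (360/450 nm) read 5 times over 30-s intervals, last minus first.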
12-hLO inh = blocks human 12-lipoxygenase activity; P18054; purified 12-hLO, xylenol orange hydroperoxide absorbance; Potency, µM (highest dose often 57.1 µM), most hits filed as inhibitors; 150,000 compounds, 0.12% hits; AID 1452; note: nearly all actives have a fitted effect of over 55% in size
Target sequence (P18054 whole entry, looked up): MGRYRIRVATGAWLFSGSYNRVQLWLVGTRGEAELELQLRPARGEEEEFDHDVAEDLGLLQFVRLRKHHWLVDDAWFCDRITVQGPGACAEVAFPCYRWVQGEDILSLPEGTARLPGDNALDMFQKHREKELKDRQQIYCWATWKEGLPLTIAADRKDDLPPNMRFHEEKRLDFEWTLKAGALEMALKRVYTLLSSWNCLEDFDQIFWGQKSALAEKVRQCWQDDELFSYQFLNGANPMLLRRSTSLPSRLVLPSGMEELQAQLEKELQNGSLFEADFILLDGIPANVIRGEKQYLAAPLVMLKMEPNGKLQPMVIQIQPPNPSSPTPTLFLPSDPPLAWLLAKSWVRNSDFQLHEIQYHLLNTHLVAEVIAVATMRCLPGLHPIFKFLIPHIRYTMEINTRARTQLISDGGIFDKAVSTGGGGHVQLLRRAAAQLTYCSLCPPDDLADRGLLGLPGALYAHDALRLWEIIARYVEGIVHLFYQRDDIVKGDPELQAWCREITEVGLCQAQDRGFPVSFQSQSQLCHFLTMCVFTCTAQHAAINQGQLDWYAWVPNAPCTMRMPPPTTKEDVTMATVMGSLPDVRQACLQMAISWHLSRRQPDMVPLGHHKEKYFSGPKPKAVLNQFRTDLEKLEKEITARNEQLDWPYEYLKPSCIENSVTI
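Hydroperoxide formation by human 12-lipoxygenase from 40 uM arachidonic acid was followed colorimetrically via ferric-xylenol orange complex, using the 573/405 nm absorbance ratio. Enzyme concentration was 150 nM, with 30 min reaction at room temperature.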
Hits are given with their value; . = inactive; ? = inconclusive; / = no result shown; [ ] = dose if it differs, or a comment. Shown are actives, neighbours in structure and some others; about 5.3% of the full set was active somewhere. Unless noted, calls come from the whole dose curve; as a rule, active = well fitted curve in the direction sought with a large enough effect; inconclusive = small, poorly fitted or top-dose-only effect, or another doubt; inactive = no such curve, though single readings can be large; an effect the other way counts as inactive or inconclusive.

SMILES | PNC inhibitor | IMPase cell inh | 15-hLO-2 inh | IMPase Li cell | HPGD block | 12-hLO inh
CCn1c(=O)c([N+](=O)[O-])c(NCC(O)c2ccccc2)c2ccccc21 (configuration not stated) | ? | / | / | . | 15.8µM | .
S=c1[nH]nc(Cc2sc(-c3ccccc3)nc2-c2ccccc2)o1 | . | . | . | . | . | .
Cc1ccc(-c2n[nH]c(=S)n2/N=C\c2ccco2)cc1 | ? | . | / | . | 22.4µM | .
CCC(C)(C)NC(=O)C(c1ccc(C)cc1)N(Cc1ccco1)C(=O)Cn1nnc2ccccc21 (configuration not stated) | -100.0 | . | / | . | . | .
CCC(C)NC(=O)c1ccc(C(=O)c2ccccc2)cc1 (configuration not stated) | / | / | / | . | / | /
COc1ccccc1OCCn1cc(C#N)c2ccccc21 | -118.9 | . | / | . | . | .
S=C(c1ccc2c(c1)OCO2)N1CCCCC1 | . | . | . | . | . | .
CC(C)c1ccc(C(=O)NCc2ccc(Cl)cc2)cc1 | . | . | / | . | . | .
CC(C)Cn1[nH]c2c3c(ccc2c1=O)C(=O)c1ccccc1C3=O | . | ? | . | . | 2µM | .
O=C1CNC(=O)/C1=C/c1ccccc1 | ? | / | / | . | 14.1µM | .
Cc1cc(C(=O)Nc2cccc([N+](=O)[O-])c2)c(C)o1 | -109 | / | / | . | . | .
C=C(C)Cn1c(SCC(=O)N/N=C/c2cccc(O)c2)nc2ccccc2c1=O | . | / | / | . | . | .
Cc1[nH]nc2c1C(c1ccsc1)C1=C(CC(C)(C)CC1=O)N2 (configuration not stated) | / | / | / | . | / | /
O=C(Cn1cccc1)NC1CCCCCC1 | . | . | . | . | 14µM | .
CCOc1ccc(-c2nnn(CC(=O)NCc3ccco3)n2)cc1OCC | -100.0 | . | / | . | . | .
NCCCCNS(=O)(=O)c1cccc2c(Cl)cccc12 | / | . | . | . | . | .
CC(C)NC(=O)c1ccc2c(c1)nnn2C | . | . | . | . | . | .
CN(C)C(=O)CCSc1nnc(-c2ccco2)o1 | / | / | / | . | / | /
COC(=O)/C(=C1/OC(=O)C(c2ccccc2)=C1O)c1ccccc1 | / | / | / | . | . | /
O=C(CSc1nnc2c(n1)[nH]c1ccc(S(=O)(=O)N3CCOCC3)cc12)Nc1ccc(F)c(F)c1 | / | / | / | . | / | /
N/C(Cc1ccc(Cl)cc1Cl)=N\OC(=O)Cc1cccs1 | -123.8 | / | / | . | . | .
Cc1nc(N[C@@H](Cc2c[nH]c3ccccc23)C(=O)O)c2oc3ccccc3c2n1 | . | . | . | 11.2µM | ? | .
COc1ccc(-c2nc3cnc(N4CCN(C)CC4)nc3n(Cc3ccc(F)cc3)c2=O)cc1 | / | / | . | . | / | /
COc1ccc2c(c1OC)C(=O)N1N=C(c3ccc(Cl)cc3)CC21 (configuration not stated) | -93 | . | / | . | . | .
Cc1ccc(NC(=O)c2cc(C)n(-c3cccc(C)c3)c2C)cc1 | ? | / | / | . | 25µM | .
SMILES | PNC inhibitor | IMPase cell inh | 15-hLO-2 inh | IMPase Li cell | HPGD block | 12-hLO inh
O=C(C1COc2ccccc2O1)N1CCN(c2ccccc2Cl)CC1 (configuration not stated) | / | / | / | . | / | /
CCCCCNC(=O)c1ccc2c(=O)[nH]c3c(C(=O)NCC4CCCO4)sc(=S)n3c2c1 (configuration not stated) | . | . | . | . | 11µM | .
CNc1ncncc1-c1ccccc1OC | / | / | . | . | . | .
Cn1c(N)c(C(=O)c2ccc(C#N)cc2)c(=O)n(C)c1=O | . | . | / | . | . | .
Cc1cc(C(C)(C)C)nc2[nH]n(-c3ccccc3)c(=O)c12 | . | . | . | . | 16µM | .
S=c1[nH]nc(-c2ccccn2)n1/N=C/c1cccc2ccccc12 | ? | / | / | . | 3.55µM | .
COc1cccc(CNC(=O)C(=O)NCC2CCCO2)c1 (configuration not stated) | . | ? | / | . | . | .
Brc1ccc(OCc2ccccc2)c(CNCc2ccncc2)c1 | -109 | . | . | . | . | .
COC(=O)c1ccc(N)c(N=CC2=C(O)CC(C)(C)CC2=O)c1 | -109 | / | / | . | . | .
CCC(C)(C)NC(=O)Cc1ccc(C)cc1 | . | . | . | . | 14µM | .
CCO[C@@H]1OC(C(=O)N2CCOCC2)=C[C@H](c2ccccc2)[C@H]1CCCO | / | / | / | . | / | /
COc1ccc(OC)c(S(=O)(=O)Nc2ccc(O)c3ccccc23)c1 | ? | . | 16µM | . | 3.2µM | .
S=C(c1ccc(-c2ccccc2Cl)o1)N1CCCCC1 | . | / | / | . | 28µM | .
O=c1cc(/C=C/c2ccccc2)oc2ccccc12 | . | . | . | . | ? | .
COc1ccc(-n2c(=O)c(-c3ccc(Cl)cc3)nc3cnc(N(C)C)nc32)cc1 | / | / | . | 2.8µM | / | /
CC1(C)C(=O)N(CCN2CCC(C(=O)c3ccc(F)cc3)CC2)c2ccccc21 | / | . | . | . | . | .
COc1ccc(C(=O)N2CCC[C@@]3(CCN(c4ccncc4)C3)C2)cc1 | / | / | . | . | . | .
O=C(N/N=C/c1ccc(Cl)cc1Cl)c1n[nH]c2c1CCCC2 | -84.2 | / | / | . | . | .
Cc1ccc(CCC(=O)Nc2nccs2)o1 | . | . | . | . | 28.2µM | .
CCc1nc(SCc2ccc(F)cc2)[nH]c(=O)c1C#N | ? | . | / | . | 4.5µM | .
Cc1ccc(CNC(=O)Cc2cccs2)cc1 | . | . | . | . | 16µM | .
CC1=C2[C@H](/C=C(\C)C(=O)O)CC[C@@H](C)[C@H]2CC1 | / | / | . | . | . | .
Cc1cc2c(cc1Cl)C(c1ccc3c(c1)OCO3)CC(=O)O2 (configuration not stated) | / | / | .[0.0915 µM] | . | . | .[0.00818 µM]
CC(C)(C)c1ccc(-c2nnc(SCCN3C(=O)c4ccccc4C3=O)o2)cc1 | . | . | . | . | 17.8µM | .
COc1ccc(-c2cc3c(=O)n(CC(=O)NC4CCN(Cc5ccccc5)CC4)ncn3n2)cc1 | -90.5 | . | . | . | . | .
SMILES | PNC inhibitor | IMPase cell inh | 15-hLO-2 inh | IMPase Li cell | HPGD block | 12-hLO inh
COc1ccc(OC)c(-n2cnc3cc(C(=O)NCCCN4CCOCC4)ccc32)c1 | . | . | . | . | 25µM | .
c1ccc(-n2ncc3c(N4CCCCC4)ncnc32)cc1 | . | . | . | . | 17.8µM | .
Cc1ccccc1CN1CCSc2sccc2C1=O | / | / | / | . | / | /
CC(=O)Nc1ccc(S(=O)(=O)NCc2ccc3[nH]c(C)cc3c2)cc1 | . | . | . | . | . | .
Cn1c(SCC(=O)NCc2cccs2)nnc1-c1cccs1 | . | . | . | . | . | .
CCCCN(c1ccccc1)S(=O)(=O)c1ccc2c(c1)CCN2C(=O)CCC(=O)O | -83 | . | . | . | . | .
CC(C)=NNc1nc(-c2ccccc2)cs1 | . | / | / | . | . | ?

Screening data as filed in PubChem.
